ERK AVP block: qHTS Assay for Inhibitors of the ERK Signaling Pathway using a Homogeneous Screening Assay; 72,000 compounds, 0.99% hits; HEK293-V1b, vasopressin-stimulated pERK AlphaScreen; Potency, µM (top dose mostly 57.5 µM), for inactives: at the highest dose activity, negative = inhibition, usual class: inhibitors; note: % is set by controls: 0 for no effect and ±100 for the full control effect; nearly all actives have a fitted effect of over 55% in size
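HEK293 cells stably expressing V1b receptor, preincubated 30 min at 37 °C with compound, then stimulated 5 min with 25 nM vasopressin. Phospho-ERK by AlphaScreen SureFire after 5 h RT; normalized to DMSO and vasopressin; AC50 by Hill fit.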
CRE Fsk mod: Cell signaling CRE-BLA (Fsk stim); CHO CRE-bla reporter (cAMP response element driving beta-lactamase), forskolin EC10, beta-lactamase ratio; Potency, µM (highest dose often 38.2 µM), without a hit: at the highest dose activity change, negative = inhibition, usual class: activators; 71,000 compounds, 2.5% hits; active = well fitted activation curve with a large enough effect in the signal ratio, with a control signal flat, not every such curve was filed as active; inconclusive = small, poorly fitted or top-dose-only effect, or effect the other way, or a change in a side signal; the % refers to the signal ratio; note: % of control where 0% means no effect
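Forskolin analogue NKH 477 at EC10 stimulated CRE-driven beta-lactamase in CHO cells alongside compound dilution series. Beta-lactamase was measured with CCF4, excitation 405 nm, emission ratio 460/530 nm.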
15-hLO inh: qHTS Assay for Inhibitors of 15-hLO (15-human lipoxygenase); 74,000 compounds, 1.4% hits; Polyunsaturated fatty acid lipoxygenase ALOX15 (Homo sapiens), P16050; purified 15hLO-1, xylenol orange hydroperoxide absorbance; Potency, µM (top dose mostly 57.1 µM), inactives show at the top dose activity change, negative = inhibition, most hits filed as inhibitors; AID 887, 2007; note: % is set by controls: 0 for no effect and ±100 for the full control effect; nearly all actives have a fitted effect of over 55% in size
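Quantitative HTS in 25 mM Hepes pH 7.5 containing 0.01% Triton X-100: human 15hLO-1 at 40 nM, arachidonic acid at 50 uM, 6 min turnover. Product quantified via ferrous oxidation/xylenol orange, 573:405 nm absorbance ratio.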
15-hLO-2 inh: qHTS Assay for Inhibitors of 15-hLO-2 (15-human lipoxygenase 2) | Polyunsaturated fatty acid lipoxygenase ALOX15B (Homo sapiens), O15296 | purified 15hLO-2, xylenol orange hydroperoxide absorbance | Potency, µM (titrated, usually from 57.1 µM), without a hit: at the top dose activity change, negative = inhibition, usual class: inhibitors | 110,000 compounds, 0.56% hits; note: % is set by controls: 0 for no effect and ±100 for the full control effect; nearly all actives have a fitted effect of over 60% in size
Target sequence (O15296 whole entry, looked up): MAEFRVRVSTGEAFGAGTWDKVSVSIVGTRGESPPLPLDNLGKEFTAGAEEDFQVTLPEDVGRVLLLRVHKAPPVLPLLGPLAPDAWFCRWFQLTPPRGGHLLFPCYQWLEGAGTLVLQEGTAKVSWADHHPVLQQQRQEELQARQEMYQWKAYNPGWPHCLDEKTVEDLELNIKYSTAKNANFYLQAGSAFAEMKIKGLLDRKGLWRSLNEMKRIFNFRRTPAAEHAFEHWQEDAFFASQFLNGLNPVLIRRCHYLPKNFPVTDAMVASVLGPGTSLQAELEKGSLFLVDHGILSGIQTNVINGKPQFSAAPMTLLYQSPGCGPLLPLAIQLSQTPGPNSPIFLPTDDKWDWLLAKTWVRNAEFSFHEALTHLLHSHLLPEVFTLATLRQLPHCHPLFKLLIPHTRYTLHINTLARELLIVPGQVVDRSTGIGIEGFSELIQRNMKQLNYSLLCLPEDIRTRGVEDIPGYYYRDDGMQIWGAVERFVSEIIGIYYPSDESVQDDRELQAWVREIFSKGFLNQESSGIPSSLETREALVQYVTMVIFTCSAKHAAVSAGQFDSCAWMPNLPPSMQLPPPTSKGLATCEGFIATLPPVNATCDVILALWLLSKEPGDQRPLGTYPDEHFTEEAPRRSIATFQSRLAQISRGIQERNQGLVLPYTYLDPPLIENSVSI
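Enzyme 50 nM, AA 45 uM, 25 mM Hepes pH 7.5 + 0.01% Triton X-100; cpd preinc 15 min RT, rxn 90 min RT; stop/detect with 200 uM XO + 300 uM Fe(II) in 50 mM H2SO4, 30 min; A573/A405.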
Starred values were filed as active, the others as inactive; ? = inconclusive; / = no result given; ! = repeats disagree; [ ] = another dose, or the depositor's remark. Sampled rows, rich in hits. Any-hit rate of the full collection: about 3.2%. Unless noted, calls come from the whole dose curve; as a rule, active = well fitted inhibition curve with a large enough effect; inconclusive = small, poorly fitted or top-dose-only effect; inactive = no such curve, though single readings can be large or run the other way. Potency is the fitted concentration of half-maximal effect.

SMILES | ERK AVP block | CRE Fsk mod | 15-hLO inh | 15-hLO-2 inh
c1ccc(C2=Nn3c(nnc3-c3ccncc3)SC2)cc1 | -12% | ? | 0% | -5%
O=S1(=O)C=C(Sc2nc3ccccc3s2)c2ccccc21 | 13µM* | 10% | ? | -21%
COC(=O)NC(/C(C(=O)OC)=C(\C)NCc1ccccc1)c1ccc(F)cc1 (configuration not stated) | 4%[11.5 µM] | / | -6%[11.4 µM] | /
CCn1cc(C(=O)Nc2cccc(NC(C)=O)c2)c2cc(OC)c(OC)cc2c1=O | -28% | ? | 4% | -2%
COCCn1c(=O)c(-c2cccs2)nc2cnc(Oc3ccc(OC)cc3)nc21 | 4% | 10µM* | -16% | -13%
O=C(Nc1ccccc1)N1CC=C(c2ccc(F)cc2)CC1 | -10% | -10% | ? | 21%
C[C@@H](c1ccccc1)N1C(=O)[C@@H]2[C@H]3C(=CC[C@H]2C1=O)C(=O)[C@H]1O[C@H]1[C@H]3O | -1%[11.5 µM] | / | -11%[11.4 µM] | /
CC(=O)N1CCC2(CC1)CN(c1ccncc1)C2 | 14% | 1% | 0% | 4%
CN1CCN(c2nc(-c3ccoc3)nc3ccccc23)CC1 | ? | ? | 6% | 21%
O=C(O)/C(=C\c1ccccc1)Cc1ccccc1 | -15%[11.5 µM] | 1%[7.6 µM] | 17%[11.4 µM] | 1%[11.4 µM]
O=[N+]([O-])c1cc2c(cc1/C=N/n1c(-c3ccccc3)n[nH]c1=S)OCO2 | / | / | / | -26%
Cn1c(=O)c(-c2cccs2)nc2cncnc21 | -25% | 10µM* | -7% | -17%
Cc1nn(CCC(=O)O)c2nc(-c3cccnc3)cc(C(F)(F)F)c12 | ? | 10µM* | 6% | 1%
CCOC(=O)c1c(C)n(C)c2ccc(OCC(O)CN(CC)CC)cc12 (configuration not stated) | -13% | 17% | 4% | 9%
C=CCC1(C)OC=Cc2nc3cc(Cl)c(Cl)cc3nc21 (configuration not stated) | 16%[11.5 µM] | / | -13%[11.4 µM] | /
COc1cc(-c2nc(S(=O)(=O)c3ccc(C)cc3)c(N3CCOCC3)o2)cc(OC)c1OC | -21% | 1µM* | -10% | -1%
Cc1nc2ccccc2c2oc(C(=O)N3CCN(C(=O)c4ccco4)CC3)cc12 | -18% | 13µM* | -6% | -4%
COc1ccc(-c2nc(C#N)c(NCc3ccc(C)cc3)o2)cc1OC | ? | 5µM* | -15% | 0%
CC1(C)OC(C(O)(c2cccc3c2oc2ccccc23)c2cccc3c2oc2ccccc23)C(C(O)(c2cccc3c2oc2ccccc23)c2cccc3c2oc2ccccc23)O1 (configuration not stated) | 2%[11.5 µM] | / | 2%[11.4 µM] | /
N#CCSc1nc2c(cc1C#N)CCCC2 | -18% | 13µM* | -19% | 8%
COc1ccc(OC)c(C2CC(=O)N3CN(c4ccccc4)CSC3=C2C#N)c1 (configuration not stated) | -15% | 6% | ? | 10µM*
COc1ccccc1CNc1nc2ccccc2n1CCN1CCCCC1 | 4% | -9% | -3% | 68%
CCOCCCn1c(=NC(C)=O)c(C(=O)OCC)cc2c(=O)n3ccccc3nc21 | -20% | 13µM* | 4% | -12%
COc1cc(CN2CCCCC2)cc2cc(C(=O)O)c(=O)oc12 | 4%[11.5 µM] | 0%[7.6 µM] | 5%[11.4 µM] | 0%[11.4 µM]
c1ccc(-c2cc(N3CCOCC3)nc(-c3ccccc3)n2)cc1 | ? | -1% | -1% | 18%
SMILES | ERK AVP block | CRE Fsk mod | 15-hLO inh | 15-hLO-2 inh
CCn1c(CCCc2nc3c([nH]2)c(=O)n(C)c(=O)n3C)nc2c1c(=O)n(C)c(=O)n2C | 23%[11.5 µM] | 18%[7.6 µM] | ? | -1%[11.4 µM]
CC(C)(SCc1ccccc1)[C@H](N)C(=O)O | -9%[11.5 µM] | 11%[7.6 µM] | -3%[11.4 µM] | -2%[11.4 µM]
COc1cccc(-c2cncnc2NCc2cnc(C)cn2)c1 | -8% | 3% | -2% | 1%
Cc1cccc(-n2cnc3c(c2=O)c2nc4ccccc4nc2n3Cc2ccco2)c1 | -23% | ? | -28% | -28%
Cc1c(N2C(=O)c3ccc(Br)cc3C2=O)c(=O)n(-c2ccccc2)n1C | / | / | / | 5%
CCN(CC)c1nc(Nc2ccc(Cl)cc2)nc(OCC#N)n1 | 22% | 5µM* | -21% | 19%
CC1CCCC2(C1)NC(=S)c1c(sc3c1CCCC3)N2 (configuration not stated) | / | / | / | 13µM*
CO[C@@H]1COC(=O)C/C=C\[C@@H](C)[C@H](OC)COC(=O)[C@H](COCc2ccccc2)NC(=O)C/C=C\[C@H]1C | -6%[11.5 µM] | / | 3%[11.4 µM] | /
COCCNC(=O)c1c(N)n(-c2cccc(C)c2)c2nc3ccccc3nc12 | 9% | 10µM* | -19% | -2%
CN(Cc1ccccc1)c1nc2c(c(=O)[nH]c(=O)n2C)n1Cc1ccccc1 | ? | ? | -4% | -18%
CCCN(CCC)c1nc(C)cc(C(C#N)c2nc3ccccc3o2)n1 (configuration not stated) | 6% | 1.6µM* | 10% | 5%[11.4 µM]
O=C1Nc2ccc(I)cc2/C1=C/c1cc(Br)c(O)c(Br)c1 | ? | ? | 13µM* | ?
CCCCn1cnc2c(SC)ncnc21 | -13%[11.5 µM] | 14%[7.6 µM] | -5%[11.4 µM] | -2%[11.4 µM]
O=C1CCCC(O)=C1C=Nc1ccc(O)cc1 | / | / | 4% | 8%
CC(=O)OC[C@@H]1O[C@H](CCO/N=C(\C)CCN2CCCc3nc(C)c(C)cc32)C=C[C@@H]1OC(C)=O | 17%[11.5 µM] | / | 6%[11.4 µM] | /
O=Nc1c(-c2c(O)[nH]c3ccccc23)[nH]c2ccccc12 | 10µM* | ? | ? | 10%
CCOC(=O)N1CCN(C(=O)c2ccc3c(=O)n(Cc4ccc(OC)cc4)c(=S)[nH]c3c2)CC1 | 32µM* | ? | -20% | /
Cn1cc(Br)c(C(=O)Nc2sc3c(c2C(N)=O)CCC3)n1 | / | / | / | -2%
CC1CCC(C(C)C)C2=C1C(C#N)(C#N)C(C#N)(C#N)C(c1ccccc1)N2 (configuration not stated) | / | / | / | 10µM*
O=C(SCc1cccc2ccccc12)c1ccc(Cl)cc1 | 15%[11.5 µM] | -8%[7.6 µM] | 2%[11.4 µM] | 1%[11.4 µM]
Cc1ccc(S(=O)(=O)/C=C\C#N)cc1 | 20µM* | ? | -3%[25.6 µM] | 0%
C=CCc1c(C)nc(SCc2nc3ccccc3c(=O)[nH]2)[nH]c1=O | 19% | 10µM* | 17% | 8%
O=c1c(-c2cc(F)cc(F)c2)nc2cnc(N3CCOCC3)nc2n1Cc1cccs1 | -10% | 0.63µM* | -1% | -8%
